# Values joined by “and” are separate entries in the source; they are usually repeats but may differ in a detail not shown here. Identical values can stand only once. Out of some 5,500 compounds screened, about 2,000 (36%) were called active. Inconclusive results (about 18%) are left out. Rule as the data show it: active = normalized growth mostly below about 0.91 (no sharp cut-off); inconclusive = no clear call, values can overlap the other calls; inactive = mostly above about 0.92. Some of the results follow.
# Test: chemical genetic growth profiling, strain panel (AID 1159580);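 also: tested at 20 µM; growth read once vehicle control cultures reached saturation at 30 °C; 1 = growth at the plate median or of vehicle wells; lower values mean less growth of the strain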
# Conditions: S. cerevisiae deletion strains, growth OD
smiles,measurement,setting,value
COc1ccc(-c2cc(=O)c3c(O)cc(O)cc3o2)cc1,normalized growth,"locus YAL013W, strain DEP1, stronger effect = lower value",1.01 (inactive)
same,normalized growth,"locus YAL021C, strain ccr4, stronger effect = lower value",0.967 (inactive)
same,normalized growth,"locus YAL026C, strain drs2, stronger effect = lower value",0.975 (inactive)
same,normalized growth,"locus YAL030W, strain snc1, stronger effect = lower value",1 (inactive)
same,normalized growth,"locus YBL061C, strain skt5, stronger effect = lower value",1 (inactive)
same,normalized growth,"locus YBR009C, strain hhf1, stronger effect = lower value",0.939 (inactive)
same,normalized growth,"locus YBR021W, strain FUR4, stronger effect = lower value",1.02 (inactive)
same,normalized growth,"locus YBR023C, strain chs3, stronger effect = lower value",0.961 (inactive)
same,normalized growth,"locus YBR171W, strain sec66, stronger effect = lower value",0.999 (inactive)
same,normalized growth,"locus YBR229C, strain ROT2, stronger effect = lower value",1 (inactive)
same,normalized growth,"locus YBR231C, strain swc5, stronger effect = lower value",0.981 (inactive)
same,normalized growth,"locus YBR279W, strain paf1, stronger effect = lower value",0.977 (inactive)
same,normalized growth,"locus YCL011C, strain gbp2, stronger effect = lower value",0.958 (inactive)
same,normalized growth,"locus YCL016C, strain dcc1, stronger effect = lower value",0.955 (inactive)
same,normalized growth,"locus YCL029C, strain bik1, stronger effect = lower value",0.976 (inactive)
same,normalized growth,"locus YCL069W, strain vba3, stronger effect = lower value",0.967 (inactive)
same,normalized growth,"locus YCR088W, strain abp1, stronger effect = lower value",0.987 (inactive)
same,normalized growth,"locus YDL005C, strain med2, stronger effect = lower value",1.02 (inactive)
same,normalized growth,"locus YDL035C, strain GPR1, stronger effect = lower value",1.03 (inactive)
same,normalized growth,"locus YDL040C, strain nat1, stronger effect = lower value",0.996 (inactive)
same,normalized growth,"locus YDL074C, strain BRE1, stronger effect = lower value",0.95 (inactive)
same,normalized growth,"locus YDL101C, strain DUN1, stronger effect = lower value",0.978 (inactive)
same,normalized growth,"locus YDL185W, strain tfp1, stronger effect = lower value",0.963 (inactive)
same,normalized growth,"locus YDL192W, strain arf1, stronger effect = lower value",0.989 (inactive)
same,normalized growth,"locus YDR001C, strain nth1, stronger effect = lower value",0.988 (inactive)
same,normalized growth,"locus YDR069C, strain doa4, stronger effect = lower value",1.02 (inactive)
same,normalized growth,"locus YDR101C, strain arx1, stronger effect = lower value",0.985 (inactive)
same,normalized growth,"locus YDR137W, strain rgp1, stronger effect = lower value",0.87 (inactive)
same,normalized growth,"locus YDR159W, strain sac3, stronger effect = lower value",0.996 (inactive)
same,normalized growth,"locus YDR162C, strain NBP2, stronger effect = lower value",0.999 (inactive)
same,normalized growth,"locus YDR195W, strain ref2",1.1 (inactive)
same,normalized growth,"locus YDR297W, strain sur2, stronger effect = lower value",0.994 (inactive)
same,normalized growth,"locus YDR318W, strain mcm21, stronger effect = lower value",0.982 (inactive)
same,normalized growth,"locus YDR334W, strain swr1, stronger effect = lower value",0.992 (inactive)
same,normalized growth,"locus YDR335W, strain msn5, stronger effect = lower value",0.978 (inactive)
same,normalized growth,"locus YDR388W, stronger effect = lower value",0.979 (inactive)
same,normalized growth,"locus YDR392W, strain spt3, stronger effect = lower value",0.804 (inactive)
same,normalized growth,"locus YDR502C, strain sam2, stronger effect = lower value",0.984 (inactive)
same,normalized growth,"locus YEL003W, strain gim4, stronger effect = lower value",0.963 (inactive)
same,normalized growth,"locus YEL037C, strain rad23, stronger effect = lower value",0.994 (inactive)
same,normalized growth,"locus YEL061C, strain CIN8 (second series), stronger effect = lower value",0.988 (inactive)
same,normalized growth,"locus YEL061C, strain CIN8, stronger effect = lower value",0.987 (inactive)
same,normalized growth,"locus YER015W, strain faa2, stronger effect = lower value",0.964 (inactive)
same,normalized growth,"locus YER016W, strain bim1, stronger effect = lower value",1.01 (inactive)
same,normalized growth,"locus YER110C, stronger effect = lower value",0.972 (inactive)
same,normalized growth,"locus YER111C, strain swi4, stronger effect = lower value",1.01 (inactive)
same,normalized growth,"locus YER155C, strain BEM2 (second series), stronger effect = lower value",0.966 (inactive)
same,normalized growth,"locus YER155C, strain BEM2, stronger effect = lower value",0.991 (inactive)
same,normalized growth,"locus YER167W, strain BCK2, stronger effect = lower value",1 (inactive)
same,normalized growth,"locus YFR010W, strain ubp6, stronger effect = lower value",1.01 (inactive)
same,normalized growth,"locus YGL078C, strain dbp3, stronger effect = lower value",0.978 (inactive)
same,normalized growth,"locus YGL086W, strain mad1, stronger effect = lower value",0.989 (inactive)
same,normalized growth,"locus YGL167C, strain pmr1, stronger effect = lower value",1.01 (inactive)
same,normalized growth,"locus YGL173C, strain kem1, stronger effect = lower value",1.01 (inactive)
same,normalized growth,"locus YGL227W, strain vid30, stronger effect = lower value",0.99 (inactive)
same,normalized growth,"locus YGL240W, strain doc1, stronger effect = lower value",0.975 (inactive)
same,normalized growth,"locus YGL248W, strain PDE1, stronger effect = lower value",0.984 (inactive)
same,normalized growth,"locus YGL253W, strain hxk2, stronger effect = lower value",0.964 (inactive)
same,normalized growth,"locus YGR135W, strain pre9, stronger effect = lower value",0.984 (inactive)
same,normalized growth,"locus YGR252W, strain gcn5, stronger effect = lower value",1.04 (inactive)
same,normalized growth,"locus YHR013C, strain ard1, stronger effect = lower value",1.06 (inactive)
same,normalized growth,"locus YHR027C, strain rpn1, stronger effect = lower value",1.01 (inactive)
same,normalized growth,"locus YHR030C, strain SLT2, stronger effect = lower value",1.01 (inactive) and 0.823 (active)
same,normalized growth,"locus YHR079C, strain IRE1 (second series), stronger effect = lower value",0.971 (inactive)
same,normalized growth,"locus YHR079C, strain IRE1, stronger effect = lower value",0.847 (active)
same,normalized growth,"locus YHR094C, strain hxt1, stronger effect = lower value",0.992 (inactive)
same,normalized growth,"locus YHR129C, strain ARP1, stronger effect = lower value",0.998 (inactive)
same,normalized growth,"locus YHR142W, strain chs7, stronger effect = lower value",0.914 (inactive)
same,normalized growth,"locus YHR200W, strain rpn10, stronger effect = lower value",0.979 (inactive)
same,normalized growth,"locus YIL066C, strain RNR3, stronger effect = lower value",1.01 (inactive)
same,normalized growth,"locus YIL073C, strain SPO22, stronger effect = lower value",0.942 (inactive)
same,normalized growth,"locus YIL125W, strain kgd1, stronger effect = lower value",0.996 (inactive)
same,normalized growth,"locus YIR030C, strain dcg1, stronger effect = lower value",0.981 (inactive)
same,normalized growth,"locus YJL092W, strain hpr5, stronger effect = lower value",0.983 (inactive)
same,normalized growth,"locus YJL095W, strain BCK1 (second series), stronger effect = lower value",0.998 (inactive)
same,normalized growth,"locus YJL095W, strain BCK1, stronger effect = lower value",0.957 (inactive) and 0.879 (active)
same,normalized growth,"locus YJL115W, strain asf1, stronger effect = lower value",1 (inactive)
same,normalized growth,"locus YJL129C, strain trk1, stronger effect = lower value",0.946 (inactive)
same,normalized growth,"locus YJL134W, strain LCB3, stronger effect = lower value",1 (inactive)
same,normalized growth,"locus YJL154C, strain vps35, stronger effect = lower value",0.999 (inactive)
same,normalized growth,"locus YJL164C, strain tpk1, stronger effect = lower value",0.931 (inactive)
same,normalized growth,"locus YJL166W, strain qcr8, stronger effect = lower value",0.965 (inactive)
same,normalized growth,"locus YJL168C, strain set2, stronger effect = lower value",0.999 (inactive)
same,normalized growth,"locus YJL187C, strain SWE1 (second series), stronger effect = lower value",0.979 (inactive)
same,normalized growth,"locus YJL187C, strain SWE1, stronger effect = lower value",1.01 (inactive)
same,normalized growth,"locus YJR043C, strain POL32, stronger effect = lower value",1.04 (inactive)
same,normalized growth,"locus YJR066W, strain TOR1, stronger effect = lower value",0.792 (active)
